# Screening data deposited in PubChem BioAssay by National Center for Advancing Translational Sciences (NCATS).
# SARS PLpro yeast-1 – SARS-CoV PLP inhibition in yeast; S. cerevisiae expressing SARS-CoV PLpro, growth rescue; Potency, µM (series often up to 32.9 µM), for the others: top-dose activity, positive = growth rescue, usual class: activators; 330,000 compounds, 0.19% hits; calls by dose curve; note: potency is the fitted concentration of half-maximal effect; 0% is about no effect; nearly all actives have a fitted effect of over 55% in size
# RE007 growth inh – less growth of the S. pombe RE007 Vpr strain. Potency, µM (highest dose often 92.2 µM), for the others: at the top dose activity change, negative = less growth, actives largely listed as inhibitors. S. pombe RE007 Vpr strain, BacTiter-Glo ATP luminescence, 24 h. 360,000 compounds, 0.21% hits; active = well fitted falling curve with a large enough effect; inconclusive = small, poorly fitted or top-dose-only effect; inactive = no such curve, though single readings can be large or run the other way; note: potency is the fitted concentration of half-maximal effect; % is set by controls: 0 for no effect and ±100 for the full control effect; nearly all actives have a fitted effect of over 50% in size
#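 Fission yeast strain RE007, carrying one chromosomally integrated HIV-1 vpr copy, was seeded at OD 0.01 in PMG+AL medium with 23 nL pinned compound. After 24 h at 30 °C and 99% humidity, viability was read by BacTiter-Glo luminescence.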
# Sm TGR block – inhibitors of Schistosoma mansoni thioredoxin glutathione reductase | Q962Y6 | purified TGR, DTNB reduction, TNB absorbance 405 nm | Potency, µM (titrated, usually from 114 µM), for inactives: at the highest dose activity change, negative = inhibition, hits mostly inhibitors | 360,000 compounds, 3% hits | AID 485364; note: potency is the fitted concentration of half-maximal effect; % is set by controls: 0 for no effect and ±100 for the full control effect; nearly all actives have a fitted effect of over 60% in size
#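 TGR 20 nM + NADPH 100 uM (dispensed conc.), cpd preinc 15 min RT; start with NADPH (500 uM addition) then DTNB (15 mM addition). Kinetic TNB absorbance, 405 nm filter. Four-parameter Hill fit across titration.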
# Tb PYK inh – inhibitors of Trypanosoma brucei pyruvate kinase. Q57TT1. TbPYK enzyme, Kinase-Glo Plus ATP luminescence, 45 min. Potency, µM (doses to about 76.8 µM), for the others: at the highest dose activity, negative = inhibition, actives largely listed as inhibitors. 410,000 compounds, 0.12% hits. AID 624173; note: potency is the fitted concentration of half-maximal effect; % is set by controls: 0 for no effect and ±100 for the full control effect; nearly all actives have a fitted effect of over 50% in size
#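 Activity of T. brucei pyruvate kinase was followed by Kinase-Glo Plus luminescence after the enzyme reacted 45 min at room temperature with 130 uM ADP (final) and substrate. Test compounds were added before ADP at multiple concentrations.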
# AmpC inh no detg – AmpC beta-lactamase inhibition without detergent; P00811; Potency, µM (doses to about 57.1 µM), for inactives: top-dose activity change, negative = inhibition, usual class: inhibitors; 330,000 compounds, 0.52% hits; AmpC nitrocefin hydrolysis, absorbance 480 nm, 0.0001% Triton;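 note: potency is the fitted concentration of half-maximal effect; plate controls were no compound for no effect and no enzyme for full effect; nearly all actives have a fitted effect of over 20% in size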
# Target sequence (P00811 whole entry, looked up): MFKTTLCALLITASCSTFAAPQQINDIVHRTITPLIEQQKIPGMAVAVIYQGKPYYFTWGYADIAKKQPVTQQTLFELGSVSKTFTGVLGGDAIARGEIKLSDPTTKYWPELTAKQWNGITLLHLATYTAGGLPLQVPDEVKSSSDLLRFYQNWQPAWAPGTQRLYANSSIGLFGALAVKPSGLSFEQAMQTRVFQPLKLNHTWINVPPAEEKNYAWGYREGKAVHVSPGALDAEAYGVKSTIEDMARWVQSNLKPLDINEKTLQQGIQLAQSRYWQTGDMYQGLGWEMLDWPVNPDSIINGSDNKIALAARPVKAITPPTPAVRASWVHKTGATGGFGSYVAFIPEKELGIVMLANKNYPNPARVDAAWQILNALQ
#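 20 mM phosphate pH 7.0 + 0.01% (detergent screen) or 0.0001% Triton X-100; 5.3 nM AmpC reagent; cpd preinc 15 min RT; nitrocefin (800 uM stock) to start; A480 q20 s × 4 min; Activity was normalised to no-enzyme and no-compound control wells.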
# AmpC detergent – AmpC beta-lactamase inhibition with detergent present | P00811 | AmpC hydrolysis of nitrocefin, absorbance 480 nm, 0.01% Triton | Potency, µM (series often up to 114 µM), for inactives: at the top dose activity change, negative = inhibition, usual class: inhibitors | 370,000 compounds, 0.041% hits;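 note: potency is the fitted concentration of half-maximal effect; 0% = no-compound wells and -100% = no-enzyme wells; nearly all actives have a fitted effect of over 25% in size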
#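 AmpC (5.3 nM in the dispensed reagent) in 20 mM phosphate pH 7.0 with 0.01% (detergent screen) or 0.0001% Triton X-100 was preincubated with compounds for 15 min at room temperature. Nitrocefin was then added from an 800 uM solution, and hydrolysis was followed at 480 nm.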
# SARS PLpro yeast-2 – Validates SARS-CoV PLpro inhibitor hits in yeast. shares compounds with SARS PLpro yeast-1. yeast expressing SARS-CoV PLpro, growth phenotype rescue. calls only. 1,000 compounds, 19% hits; call rule not given here
# Starred values were filed as active, the others as inactive; i = inactive; ? = inconclusive; . = no result given; + = active, no number. Shown are actives, neighbours in structure and some others; about 3.3% of the full set was active somewhere. Unless noted, calls come from the whole dose curve; as a rule, active = well fitted curve in the direction sought with a large enough effect; inconclusive = small, poorly fitted or top-dose-only effect, or another doubt; inactive = no such curve, though single readings can be large; an effect the other way counts as inactive or inconclusive.
SMILES,SARS PLpro yeast-1,RE007 growth inh,Sm TGR block,Tb PYK inh,AmpC inh no detg,AmpC detergent,SARS PLpro yeast-2
Cc1nn(Cc2ccccc2)c(C)c1/C=N/NC(=O)CNc1cccc(C(F)(F)F)c1,11.2µM*,9.1%,-1.9%,-1.8%,62.2%,-12.7%,i
CCc1ccc(-n2c(=O)c3sc4ccccc4c3n(CC(=O)NCc3ccccc3)c2=O)cc1,.,.,0.9%,-6.8%,.,-8.7%,.
CN(C)NC(=S)Nc1ccc(Cl)cc1,11.2µM*,-8.3%,-8.0%,-3.9%,-20.8%,8.3%,+
C/C(=N\NC(=O)c1ccccc1)c1c(C)[nH]n(-c2ccccc2)c1=O,6.31µM*,-12.5%,-10.4%,-4.6%,-35.3%,-1.4%,i
COC(=O)c1cc(OC)c(OC)cc1NCC(=O)Nc1ccc(C)cc1,4.47µM*,16.0%,-19.2%,3.2%,-0.6%,-0.4%,i
CCOc1ccccc1Nc1nnc(SCc2nnc(-c3cc(OC)c(OC)c(OC)c3)o2)s1,?,-7.6%,-1.8%,-4.1%,96.1%,-12.7%,i
CCOC(=O)c1cccc(Nc2c3c(nc4ccccc24)CCC3)c1,.,.,15.8%,1.2%,.,3.6%,.
Cc1ccc(C2=NC(C)(C)NC2=O)cc1,?,-17.4%,-0.2%,1.7%,-9.1%,?,i
CCN(CC(=O)Nc1ccc(NC(C)=O)cc1)C(=O)/C=C/c1c(C)nn(-c2ccc(F)cc2)c1C,?,2.2%,-15.8%,-2.4%,75.9%,-1.7%,i
CCOc1ccc(C(=O)CC(=O)C(=O)NCCc2ccc(OC)c(OC)c2)cc1,20µM*,0.0%,-31.6%,-11.0%,27.8%,1.7%,?
Cc1ccc(S(=O)(=O)Nc2ccc(O)c3ncccc23)cc1,?,-6.9%,-3.7%,-0.1%,-31.5%,1.1%,+
CNNC(=S)Nc1ccc(Cl)cc1,-1.5%,5.6%,3.2%,-7.5%,-10.7%,6.4%,.
Cc1ccc2c(c1)[C@]13CCCC[C@@H]1[C@@H](C2)N(C)CC3,.,.,.,-5.4%,.,.,.
Cc1ccc([N+](=O)[O-])cc1S(=O)(=O)Nc1cccc(-c2ccc(N3CCCC3)nn2)c1,11.2µM*,-8.6%,0.9%,-3.7%,-16.0%,-5.0%,i
C[C@H](CO)N1C[C@H](C)[C@@H](CN(C)C(=O)Nc2ccccc2)Oc2c(NC(=O)NC3CCCCC3)cccc2C1=O,?,-5.5%,.,-2.9%,204.1%,.,i
CCOc1ccc(NC(=O)CCCOc2cc(=O)n(C)c3ccccc23)cc1,?,-0.4%,-2.1%,2.4%,-15.7%,-14.1%,+
COC(=O)c1ccc(CSc2nc3ccc(Cl)cc3[nH]2)o1,8.6%,-18.4%,?,1.0%,-31.0%,-3.6%,.
COC(=O)Cc1c(C)c2cc3c(c(C)c2oc1=O)OCN(CCc1ccc(OC)cc1)C3,.,.,-4.6%,-6.0%,.,8.0%,.
O=C(O)c1ccccc1NCN1C(=O)C2CC=C(Cl)CC2C1=O (stereo not drawn),-6.7%,34.0%,3.0%,-3.1%,-21.3%,-5.3%,.
Nc1nonc1C(=O)N/N=C/c1cc(Br)ccc1O,?,-24.8%,2.9%,2.8%,-26.0%,-3.4%,+
CCOC(=O)c1ccc(COC(=O)c2ccc3c(c2)-c2ccccc2C3=O)cc1,?,10.1%,7.5%,2.9%,-10.9%,1.4%,.
Cc1cc(-c2n[nH]c(=S)n2CC(C)C)cs1,?,21.1%,5.5%,?,-28.2%,-15.5%,+
COc1ccc(S(=O)(=O)Nc2cccc3c2O[C@H](CN(C)Cc2ccc(Cl)c(Cl)c2)[C@@H](C)CN([C@H](C)CO)C3=O)cc1,?,-0.6%,.,3.7%,179.8%,.,?
COc1ccc(-c2cc(C(F)(F)F)nc(SCC(=O)NC(C)c3ccccc3)n2)cc1 (stereo not drawn),.,.,0.6%,-4.7%,.,23.1%,.
Cc1onc(-c2ccccc2)c1C(=O)NC(=S)NNC(=O)c1ccncc1,12.6µM*,1.4%,-14.6%,6.3%,-27.7%,-3.3%,i
SMILES,SARS PLpro yeast-1,RE007 growth inh,Sm TGR block,Tb PYK inh,AmpC inh no detg,AmpC detergent,SARS PLpro yeast-2
O=C(N/N=C/c1cc(Cl)ccc1O)c1ccc(Br)cc1,?,3.9%,-9.6%,3.8%,-49.9%,?,i
O=C(COc1ccccc1[N+](=O)[O-])N1CCC(c2nc3ccccc3o2)CC1,.,.,3.9%,0.0%,.,12.8%,.
CCOC(=O)C1=C(CNCc2ccc(C)cc2)NC(=O)NC1c1cc(C)ccc1C (stereo not drawn),?,19.4%,-1.2%,9.3%,21.7%,?,i
O=C(CSc1nc(O)cc(=O)n1-c1ccccc1)Nc1ccc2c3c(cccc13)CC2,?,9.0%,1.9%,5.2%,-45.0%,-14.5%,.
Cc1ccc(-c2onc3ccc(Cl)cc23)cc1,1.1%,18.6%,1.7%,-3.8%,-12.7%,-1.9%,.
Cc1cccc(N2CCN(C(=O)c3ccc(NC(=O)c4nsc5ccccc45)cc3)CC2)c1C,.,.,1.7%,-5.7%,.,0.6%,.
COc1ccc(/C=C(\C#N)c2nc3ccccc3c(=O)[nH]2)cc1OC,.,.,-8.2%,5.0%,.,-5.3%,.
COc1ccc(OC)c(-c2c3cc(O)c(=O)cc-3oc3cc(O)c(O)cc23)c1,?,?,?,?,28.2µM*,-3.9%,+
CC(C)Oc1ccc(Cn2c(-c3ccco3)n[nH]c2=S)cc1,22.4µM*,19.7%,-4.3%,2.51µM*,-21.8%,4.3%,i
COc1cccc(NS(=O)(=O)c2ccc3[nH]cc(C(=O)NC4CCCCC4)c(=O)c3c2)c1,.,.,-4.1%,0.9%,.,6.9%,.
Cc1ccc(CCN2CC(C(=O)NCCC(C)C)CC2=O)cc1 (stereo not drawn),-0.6%,4.4%,-25.4%,-1.3%,11.9%,2.4%,.
CCOC(=O)c1c(-c2ccco2)csc1NC(=O)CSc1nnc(N)s1,?,-12.5%,?,-21.0%,-46.4%,-1.3%,.
O=C(O)/C=C/c1cn(-c2ccccc2)nc1-c1cc2ccccc2oc1=O,2.3%,4.6%,-11.4%,10.9%,-19.3%,1.6%,.
Cc1cccc(N2CCN(C(=O)CCNS(=O)(=O)c3ccc4c(c3)CCN4C(=O)C3CC3)CC2C)c1 (stereo not drawn),.,.,4.6%,0.7%,.,-3.1%,.
CCOc1ccccc1-c1c2cc(O)c(=O)cc-2oc2cc(O)c(O)cc12,11.2µM*,?,44.7µM*,?,-55.3%,?,+
CC(=O)c1ccc(N2CCN(c3ncnc4c3cnn4-c3cc(Cl)ccc3C)CC2)cc1,.,.,-8.0%,-0.1%,.,-4.2%,.
